Measurements published in ChEMBL document CHEMBL4513135, “CO-ADD screening of IQOG CSIS (Spain) compounds”.
Several values for one entry are separate records, joined by “and”; a condition that tells them apart may be missing. Equal entries are not always repeated. Potency and affinity values are given separately.

How the values were obtained:
Staphylococcus aureus = details: Concentration 32 ug.mL-1; ASSAY_TEST Inhibition of Bacterial Growth; detection method Absorption (OD600); MEDIA CAMHB; plate type 384well; NBS; CORNING #3640; time 18 hr
Escherichia coli = details: Concentration 32 ug.mL-1, ASSAY_TEST Inhibition of Bacterial Growth, detection method Absorption (OD600), MEDIA CAMHB, plate type 384well, NBS, CORNING #3640, time 18 hr

Row | SMILES | Inhibition (Staphylococcus aureus) [%] | Inhibition (Escherichia coli) [%] | Inhibition (Escherichia coli; 32 ug/mL)
1 | Cc1ccccc1C=C(C#N)C#N | 3.49 | 0.38 | 
2 | CN1CC=C(c2cccn2C)CC1.Cl | 10.31 | 19.65 | 
3 | O=C(CBr)NCc1ccccc1 | 46.96 | 14.62 | 
4 | N#Cc1cc(C#N)c(N2C3CCC2CC3)nc1N | -1.36 | 10.18 | 
5 | NNC(=O)c1cccnc1 [NICOTINIC ACID HYDRAZIDE] | 11.6 | 15.76 | 
6 | Cc1nc(N)c(C#N)cc1C(=O)O | 4.41 | -9.15 | 
7 | O=C(N1[C@H]2CC[C@@H]1C(c1nnn[nH]1)C2)C(F)(F)F (some centres not stated) | 26.59 | -6.69 | 
8 | CCOC(=O)c1cc2cc(OC(=O)NC3CCN(Cc4ccccc4)CC3)ccc2[nH]1 | 20.68 | -6.09 | 
9 | CNCc1cn(C)c2ccc(OC)cc12.Cl | 14.24 | 17.26 | 
10 | N#CC(C#N)=Cc1ccc(Cl)cc1 | 7.12 | 5.89 | 
11 | N#CCC(=O)c1ccccc1 | 30.68 | 18.52 | 
12 | CCOC(=O)C1=C(C)NC(=O)CC1c1ccccc1 (configuration not stated) | 39.69 | -3.27 | 
13 | CCOC(=O)C1=C(OC)OC(=O)CC1c1ccccc1 (configuration not stated) | 39.56 | -6.33 | 
14 | COc1cc(C2C(C#N)=C(N)Oc3c2ccc2ccccc32)cc(OC)c1OC (configuration not stated) | 6.42 | 8.07 | 
15 | Cl.ClCCN1CCCC1 | 22.74 | 7.3 | 
16 | C#CCN1CCc2nc(N)c(C#N)c(-c3ccccc3)c2C1 |  |  | -14.9% and -16.29%
17 | CCOC(=O)c1cn(Cc2ccccc2)c2ccccc12 | 3.83 | -2.16 | 
18 | CC1CC(=O)Nc2nc3c(c(N)c21)CCCC3 (configuration not stated) | 27.94 | -10.32 | 
19 | Cc1ccc(C=C(C#N)C#N)cc1 | 8.41 | 8.38 | 
20 | C#CCN(C)Cc1cc2cc(OCCCC3CCN(Cc4ccc(OC(=O)N(C)C)c5ncccc45)CC3)ccc2n1C | 11.25 | -10.82 | 

Row | SMILES | Inhibition (Staphylococcus aureus) [%] | Inhibition (Escherichia coli) [%] | Inhibition (Escherichia coli; 32 ug/mL)
21 | C#CCN1CCc2nc3nc(Cl)c(C#N)cc3c(N)c2C1 | 26.25 | -10.74 | 
22 | Cc1ccc(S(=O)(=O)N2[C@H]3CC[C@@H]2CC3)cc1 | 28.46 | -2.06 | 
23 | C#CCN1CCc2nc3ncccc3c(N)c2C1.Cl | 20.08 | -15.24 | 
24 | C#CCN1CCc2nc3nc(OC)c(C#N)cc3c(N)c2C1 | 26.45 | -2.8 | 
25 | COc1ccc2c(c1)cc(C[N+](C)(C)C)n2C.[I-] | 13.5 | 12.23 | 
26 | NNCCCc1c[nH]c2ccccc12.O=C(O)/C=C/C(=O)O | 18.22 | 27.72 | 
27 | Nc1c2c(nc3c1C(c1ccccc1)CC(=O)N3)CCCC2 (configuration not stated) | 28.94 | 0.15 | 
28 | [N-]=[N+]=NCC(=O)c1ccc(Br)cc1 | 26.38 | 9.41 | 
29 | CN(C)C(=O)Oc1ccc(CCl)c2cccnc12 | 22.39 | -10.05 | 
30 | CCOC(=O)C1=C(C)OC(=O)CC1c1ccccc1 (configuration not stated) | 23.21 | -9.36 | 
31 | Nc1c2c(nc3ccccc13)CCN(Cc1ccccc1)C2 | 9.97 | 1.56 | 
32 | C#CCN(C)Cc1cc2cc(OC(=O)N(C)C)ccc2n1C | -2.15 | -5.14 | 
33 | COc1ccc(C=C(C#N)C#N)cc1OC | 14.77 | 13.47 | 
34 | CCOc1nc2nc(C)c(C(=O)O)cc2c(-c2ccccc2)c1C#N | 17.86 | -10.47 | 
35 | CN1CC=C(c2cccn2C)CC1 | 10.32 | 19 | 
36 | NNC(=O)c1cn(Cc2ccccc2)c2ccccc12 | 1.65 | 1.53 | 
37 | OCC(Cc1cnc[nH]1)NCc1ccccc1 (configuration not stated) | 6.92 | 2.95 | 
38 | Cl.ClCCN1CCCCC1 | 28.78 | 20.05 | 
39 | C#CCN(C)Cc1cc2cc(OCc3ccc(OC(=O)N(C)C)c4ncccc34)ccc2n1C | 7.52 | -14.26 | 
